In the library only some 6.7% were active in any assay of this set; here they are far more common.
KB-3-1 tox – kills parental KB-3-1 adenocarcinoma cells. KB-3-1 viability, CellTiter-Glo ATP luminescence, 72 h. Potency, µM (top dose mostly 46.1 µM), most hits filed as cytotoxic. 400,000 tested, 1.4% active. AID 1347075; note: % is set by controls: 0 for no effect and ±100 for the full control effect; nearly all actives have a fitted effect of over 60% in size
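Multi-concentration cytotoxicity screen in KB-3-1 cells grown in DMEM lacking phenol red with 10% FBS. After 72 h at 37 °C with compound, ATP-dependent luminescence was recorded.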
PINK1 expr mod – PINK1 expression modulation | AID 624263 | 410,000 tested, 0.2% active | Potency, µM (highest dose often 76.6 µM), for the others: top-dose activation (PINK1 increase), actives largely listed as activators | PINK1 immunofluorescence, high-content cytometry, 24 h; active = well fitted activation curve with a large enough effect; inconclusive = small, poorly fitted or top-dose-only effect; cell line not stated here; note: % of control where 0% means no effect; nearly all actives have a fitted effect of over 65% in size
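Measures PINK1 amount and localization on or inside mitochondria by immunofluorescence. Stable cells get compounds at 5 concentrations for 24 hours before fixation and staining; CCCP controls included.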
MCF10A rereplic – inducers of DNA re-replication in MCF 10A breast cells; MCF 10A DNA re-replication, Hoechst nuclear intensity, 48 h; Potency, µM (doses to about 46.1 µM), inactives show at the highest dose activity, positive = re-replication, most hits filed as activators; 350,000 tested, 2.9% active; note: % of control where 0% means no effect; nearly all actives have a fitted effect of over 50% in size
SW480 rereplic – induces DNA re-replication in SW480 colon adenocarcinoma cells | SW480 DNA re-replication, Hoechst DNA content imaging, 48 h | Potency, µM (series often up to 46.1 µM), without a hit: at the top dose re-replication activation, hits mostly activators | 340,000 tested, 1.8% active | AID 624297; note: % of control where 0% means no effect; nearly all actives have a fitted effect of over 55% in size
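Quantitative HTS format with DMSO vehicle controls; 48 hr drug incubation at 37 C, then 40 min Hoechst staining and scanning imager measurement at 405 nm excitation.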
KB-V1 cytotox – KB-V1 MDR subline cytotoxicity; Potency, µM (doses to about 46.1 µM), hits mostly cytotoxic; KB-V1 MDR cells viability, CellTiter-Glo, 72 h; 400,000 tested, 3.4% active; note: % is set by controls: 0 for no effect and ±100 for the full control effect; nearly all actives have a fitted effect of over 60% in size
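Luminescent ATP read-out (CellTiter-Glo, 10 min) measures survival of drug-selected KB-V1 MDR cells after 72 h, 37 degrees C compound exposure. Medium: phenol-red-free DMEM, 10% FBS. Values from fitted concentration-response curves.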
* hit, by the source's call; [ ] = another dose, or the depositor's remark. Unless noted, calls come from the whole dose curve; as a rule, active = well fitted curve in the direction sought with a large enough effect; inconclusive = small, poorly fitted or top-dose-only effect, or another doubt; inactive = no such curve, though single readings can be large; an effect the other way counts as inactive or inconclusive. Potency is the fitted concentration of half-maximal effect.

O=C(Nc1cccc(C(=O)N2CCCc3ccccc32)c1)c1ccccc1 was read as KB-3-1 tox inconclusive, PINK1 expr mod 1%, MCF10A rereplic 15µM*, SW480 rereplic inconclusive and KB-V1 cytotox 21µM*.
For Cc1cccc(N(C)S(=O)(=O)c2ccc(-c3cnc(C4CC4)o3)cc2)c1 the results were KB-3-1 tox inconclusive, PINK1 expr mod 0%, MCF10A rereplic 23µM*, SW480 rereplic 0.15µM* and KB-V1 cytotox inconclusive.
For COc1ccccc1CC(=O)N1CCN(c2cccc(C(F)(F)F)c2)CC1 the results were KB-3-1 tox inactive, PINK1 expr mod 2%[38.3 µM], MCF10A rereplic 5%, SW480 rereplic -3% and KB-V1 cytotox 12µM*.
O=C(CSc1ccsc1[N+](=O)[O-])N1CCN(c2ccccc2)CC1 was read as KB-3-1 tox 5.8µM*, PINK1 expr mod 13%, MCF10A rereplic -1%, SW480 rereplic -6% and KB-V1 cytotox inconclusive.
`COc1ccc(/C=C/c2nccc3ccccc23)cc1OC` gave KB-3-1 tox inconclusive, PINK1 expr mod 2% and KB-V1 cytotox inconclusive.
Screening CN1CCN(c2cc(-c3cc(O)c4ncccc4c3)ccn2)CC1 returned KB-3-1 tox inconclusive, PINK1 expr mod 2%, MCF10A rereplic 2%, SW480 rereplic inconclusive and KB-V1 cytotox inactive.
`O=C(COC(=O)c1ccc2[nH]c3c(c2c1)CCCC3)Nc1ccccc1` gave KB-3-1 tox inactive, PINK1 expr mod 0%, MCF10A rereplic 23µM*, SW480 rereplic inconclusive and KB-V1 cytotox inconclusive.
For CC(C)c1ccc(NC(=O)Cn2c(=O)n(CC3CCC(C(=O)NCCc4ccccc4)CC3)c(=O)c3ccccc32)cc1 (stereo not drawn) the results were KB-3-1 tox inactive, PINK1 expr mod 5% and KB-V1 cytotox inactive.
Cc1[nH]c2ccccc2c1/C=N/NC(=O)c1cc(-c2ccncc2)nc2ccccc12 was read as KB-3-1 tox inconclusive, PINK1 expr mod 5%, MCF10A rereplic inconclusive, SW480 rereplic 13µM* and KB-V1 cytotox inactive.
Screening Cc1ccccc1CN(C)CCc1ccccn1 returned KB-3-1 tox inactive, PINK1 expr mod 0%, MCF10A rereplic 0.65µM*, SW480 rereplic -2% and KB-V1 cytotox inactive.
For CCn1c(=S)[nH]c2c(=O)n(C)c(=O)n(C)c21 the results were KB-3-1 tox inactive, PINK1 expr mod -2%, MCF10A rereplic -1%, SW480 rereplic 1% and KB-V1 cytotox inactive.
Screening COCCNC(=S)N/N=C/c1c2ccccc2cc2ccccc12 returned KB-3-1 tox inactive, PINK1 expr mod inconclusive, MCF10A rereplic 15µM*, SW480 rereplic 18µM* and KB-V1 cytotox inactive.
For O=CCCCC=O the results were MCF10A rereplic 23% and SW480 rereplic 0%.
`CCOC(=O)/C(C(N)=NCCCO)=C(/O)c1ccccc1` gave KB-3-1 tox inactive, PINK1 expr mod 14µM*, MCF10A rereplic 3%, SW480 rereplic -6% and KB-V1 cytotox inactive.
Screening CCN1CCN(C(=S)Nc2ccc(Cl)c(Cl)c2)CC1 returned KB-3-1 tox inactive, PINK1 expr mod 0%, MCF10A rereplic 20%, SW480 rereplic 5% and KB-V1 cytotox inconclusive.
Screening OC(CSc1ccccc1)CN1CCN(c2ccc(Cl)cc2)CC1 (stereo not drawn) returned KB-3-1 tox inactive, PINK1 expr mod 19%, MCF10A rereplic 12%, SW480 rereplic inconclusive and KB-V1 cytotox inactive.
Screening Cc1ccc(C(=O)NCc2ccc3c(c2)OCO3)cc1C returned KB-3-1 tox inactive, PINK1 expr mod 2%, MCF10A rereplic -1%, SW480 rereplic 4% and KB-V1 cytotox inactive.
Screening O=C(NCc1ccccc1)C1CC(=O)N(c2ccc(OCC(=O)N3CCOCC3)cc2)C1 (stereo not drawn) returned KB-3-1 tox inactive, PINK1 expr mod 1%, MCF10A rereplic -1%, SW480 rereplic -13% and KB-V1 cytotox inactive.
For Nc1ccc(S(=O)(=O)NCC(=O)OCCOc2ccccc2)cc1[N+](=O)[O-] the results were KB-3-1 tox inactive, PINK1 expr mod 2%, MCF10A rereplic 15µM*, SW480 rereplic -67% and KB-V1 cytotox inactive.
COCCn1c(C)cc(C2=NNC(=Nc3ccccc3F)SC2)c1C was read as KB-3-1 tox 18µM*, PINK1 expr mod inconclusive, MCF10A rereplic 19%, SW480 rereplic 5% and KB-V1 cytotox 12µM*.
Screening CCOc1ccccc1OCCCC(=O)Nc1nc2ccccc2[nH]1 returned KB-3-1 tox inactive, PINK1 expr mod 7%, MCF10A rereplic 5%, SW480 rereplic 12% and KB-V1 cytotox inactive.
Screening CCc1ccccc1NC(=O)Cn1c(=O)n(Cc2ccccc2)c(=O)c2c(C)c(C(=O)N(C)C)sc21 returned KB-3-1 tox inactive, PINK1 expr mod 2% and KB-V1 cytotox inactive.
`Oc1cc(NCCN2CCOCC2)cc2cccnc12` gave KB-3-1 tox 15µM*, PINK1 expr mod -1%, MCF10A rereplic inconclusive, SW480 rereplic inconclusive and KB-V1 cytotox inactive.
CC1(C)CC(=O)c2c(oc3c(Cl)cc(NS(=O)(=O)c4ccc(Cl)cc4)cc23)C1 was read as KB-3-1 tox inactive, PINK1 expr mod 0% and KB-V1 cytotox inactive.
For CN(C)/C=N/c1ncc(C(=O)c2ccccc2)s1 the results were KB-3-1 tox inactive, PINK1 expr mod -1%, MCF10A rereplic 257%[0.0737 µM], SW480 rereplic -12% and KB-V1 cytotox inactive.
Cc1nc(SC(C)C(=O)Nc2ccccc2Cl)cc(-c2ccccc2)n1 (stereo not drawn) was read as PINK1 expr mod 3%.
Screening O=[N+]([O-])c1ccc(NCCCN2CCOCC2)c([N+](=O)[O-])c1 returned KB-3-1 tox inactive, PINK1 expr mod 2%, MCF10A rereplic 17%, SW480 rereplic -8% and KB-V1 cytotox inactive.
COc1ccc(CCNc2cc(C)nc3c(-c4ccccc4)cnn23)cc1OC was read as KB-3-1 tox inactive, PINK1 expr mod 3%, MCF10A rereplic inconclusive, SW480 rereplic 6% and KB-V1 cytotox inactive.
Screening Cc1ccc(C(=O)c2cc([N+](=O)[O-])ccc2N2CCCCC2)cc1 returned KB-3-1 tox inactive, PINK1 expr mod 2%, MCF10A rereplic inconclusive, SW480 rereplic 0.58µM* and KB-V1 cytotox inconclusive.
Cc1[nH]n2c(=O)c3c(nc2c1-c1ccc(Cl)cc1)CCC3 was read as KB-3-1 tox 8.2µM*, PINK1 expr mod 3%, MCF10A rereplic inconclusive, SW480 rereplic -13% and KB-V1 cytotox inconclusive.

Bioassay records deposited in PubChem by National Center for Advancing Translational Sciences (NCATS).
